# “And” between values parts separate entries of the source, which are not always exact repeats. Equal values may be shown once. Results filed as inconclusive are left out. Some compounds were tested as several samples or in several runs, with calls that do not always agree. The source made the active and inactive calls. Unless noted, calls follow the shape of the dose curve; as a rule, active = well fitted curve in either direction with a large enough effect (not every such curve was filed as active); inconclusive = small, poorly fitted or top-dose-only effect, or another doubt; inactive = flat fitted curve, though single readings scatter.
# How the values were obtained:
# [1] = AP1 Signaling Pathway (AID 357); settings: ME-180 AP-1-bla reporter, EGF-induced, beta-lactamase ratio, 5 h;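 also: ME-180 reporter cells stimulated with EGF at its EC50 level; % is scaled to controls: 0 for no effect and ±100 for the full control effect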
# Method in brief: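 First, ME-180 AP-1-bla cells were cultured overnight at 37 °C in low-serum Opti-MEM. Next, titrated compounds with EC50 EGF were incubated 5 hours. Finally, CCF4 was added for 2.5 hours and the 460/530 nm ratio recorded.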
# [2] = molecular target: Cytochrome P450 1A2 (Homo sapiens) (UniProt P05177); assay: p450-cyp1a2 (AID 410; calls by dose curve; also: potency is read from the fitted curve at half-maximal effect;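 as to activity change, negative = inhibition: -100% = full effect of reference inhibitor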); settings: recombinant CYP1A2, luciferin-ME demethylation, luminescence; series mostly up to 57 µM
# Sequence of Cytochrome P450 1A2 (Homo sapiens) (P05177 whole entry, looked up): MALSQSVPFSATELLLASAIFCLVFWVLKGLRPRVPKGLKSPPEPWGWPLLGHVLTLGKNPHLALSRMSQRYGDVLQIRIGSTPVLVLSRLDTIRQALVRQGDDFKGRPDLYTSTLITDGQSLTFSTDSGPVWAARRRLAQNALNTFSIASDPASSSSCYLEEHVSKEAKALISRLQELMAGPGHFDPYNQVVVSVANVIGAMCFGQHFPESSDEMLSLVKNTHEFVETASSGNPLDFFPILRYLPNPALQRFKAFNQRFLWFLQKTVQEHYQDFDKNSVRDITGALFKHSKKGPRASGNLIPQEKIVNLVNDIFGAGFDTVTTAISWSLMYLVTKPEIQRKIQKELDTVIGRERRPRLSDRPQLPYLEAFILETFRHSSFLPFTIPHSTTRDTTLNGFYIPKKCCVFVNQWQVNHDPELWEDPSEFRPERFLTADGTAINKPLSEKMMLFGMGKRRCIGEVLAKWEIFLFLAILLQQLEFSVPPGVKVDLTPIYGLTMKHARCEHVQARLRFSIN
# Method in brief: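 Human CYP1A2 (20nM) demethylated Luciferin-ME at its Km (100uM) in 100mM KPO4. After 10 min compound preincubation, NADPH regeneration ran the reaction 60 min at room temperature. Luciferin was read by luminescence, normalized to 57 uM furafylline.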
# [3] = NFAT Signaling Pathway (AID 444); settings: Jurkat NFAT-bla M1, carbachol, beta-lactamase ratio, 5 h;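 also: carbachol stimulus at about its EC50 of 1 µM final; % is scaled to controls: 0 for no effect and ±100 for the full control effect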
# Method in brief: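 Read-out: CCF4 FRET ratio (460 nm/530 nm) after 1 h RT dye loading, used for %activity and AC50 from titration series. Cells: Jurkat NFAT-β-lactamase/M1 line, treated with compound plus 1 uM carbachol for 5 h, 37 °C.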
# [4] = Stat Signaling Pathway (AID 446); settings: ME-180 (cervical carcinoma) SIE beta-lactamase reporter, IL-6 stimulated, 5 h;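 also: ME-180 cervical cancer cells given 40 pM IL-6 alongside compound; SIE-controlled beta-lactamase reporter measured as 460/530 nm FRET emission ratio; % is scaled to controls: 0 for no effect and ±100 for the full control effect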
# Method in brief: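 IL-6/STAT signaling read in ME-180 cells via an SIE beta-lactamase reporter. Stimulus was 40 pM IL-6 (its AC50) for 5 hrs, so both activation and inhibition register.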
# [5] = molecular target: Glucocorticoid receptor (Homo sapiens) (UniProt P04150); assay: GR-GFP Redistribution (AID 450;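 active = compounds whose dose series gives a full or clear partial fitted curve of increased nuclear translocation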; also: potency is read from the fitted curve at half-maximal effect); settings: U2OS GR-GFP nuclear translocation, laser cytometry, 2 h
# Sequence of Glucocorticoid receptor (Homo sapiens) (P04150 whole entry, looked up, the tested form may be a part): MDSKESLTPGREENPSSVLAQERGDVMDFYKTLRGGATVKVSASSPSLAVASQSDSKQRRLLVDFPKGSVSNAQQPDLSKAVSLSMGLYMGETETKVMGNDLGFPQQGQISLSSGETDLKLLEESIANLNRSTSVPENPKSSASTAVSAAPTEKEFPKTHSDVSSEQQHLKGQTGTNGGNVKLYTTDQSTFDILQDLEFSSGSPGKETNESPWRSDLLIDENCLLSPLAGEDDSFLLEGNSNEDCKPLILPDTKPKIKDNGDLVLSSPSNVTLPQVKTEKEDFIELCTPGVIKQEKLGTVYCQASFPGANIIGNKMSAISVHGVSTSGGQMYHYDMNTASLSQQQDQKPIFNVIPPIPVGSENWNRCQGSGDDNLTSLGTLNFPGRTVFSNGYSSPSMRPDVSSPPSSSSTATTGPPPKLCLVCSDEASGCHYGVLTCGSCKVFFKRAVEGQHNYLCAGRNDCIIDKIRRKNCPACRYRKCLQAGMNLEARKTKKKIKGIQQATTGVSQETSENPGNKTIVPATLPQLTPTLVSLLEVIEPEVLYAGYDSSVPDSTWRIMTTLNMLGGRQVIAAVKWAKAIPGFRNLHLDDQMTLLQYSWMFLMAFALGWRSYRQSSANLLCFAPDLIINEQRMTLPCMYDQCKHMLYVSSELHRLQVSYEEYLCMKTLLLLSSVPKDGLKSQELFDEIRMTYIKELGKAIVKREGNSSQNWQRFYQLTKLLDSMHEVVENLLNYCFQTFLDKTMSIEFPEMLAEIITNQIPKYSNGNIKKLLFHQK
# [6] = molecular target: Glucocorticoid receptor (Homo sapiens) (UniProt P04150); assay: GR-EFC Redistribution (AID 451; calls by dose curve; also: potency is read from the fitted curve at half-maximal effect); settings: CHO-K1 GR-EFC translocation, beta-gal luminescence, 2 h
# Method in brief: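 Translocation of GR-ED fusion to nuclear EA restores b-gal, read by luminescence after 1 h room-temperature detection. Engineered CHO-K1 biosensor cells, 1,000/well, exposed 2 h at 37 C to titrations up to 46 uM final.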
# [7] = molecular target: Mitogen-activated protein kinase 10 (Mus musculus) (UniProt Q61831); assay: JNK3 AlphaScreen Assay (AID 530); settings: JNK3 lysate, c-Jun phosphorylation; series mostly up to 57.1 µM;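 also: kinase came from lysate of stimulated human HepG2 cells; signal reports phosphorylation of biotinylated GST-cJun 1-79 at Ser73 with 10 µM ATP; % is scaled to controls: 0 for no effect and ±100 for the full control effect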
# Method in brief: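 Room-temperature AlphaScreen kinase assay; pre-activated HepG2 lysate as JNK3 source, biotin-GST-cJun(1-79) substrate, 10 uM ATP, compound 15 min preincubation.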
# [8] = molecular target: 3',5'-cyclic-AMP phosphodiesterase 4B (Homo sapiens) (UniProt Q07343); assay: qHTS Assay for Inhibitors of PDE-IV (AID 607; active = well fitted activation curve with a large enough effect in the main read-out, with a control signal flat, not every such curve was filed as active; also: % of control where 0% means no effect); settings: HEK293 ACTOne CNG channel cells, membrane potential fluorescence; series mostly up to 22.9 µM
# Sequence of 3',5'-cyclic-AMP phosphodiesterase 4B (Homo sapiens) (Q07343 whole entry, looked up): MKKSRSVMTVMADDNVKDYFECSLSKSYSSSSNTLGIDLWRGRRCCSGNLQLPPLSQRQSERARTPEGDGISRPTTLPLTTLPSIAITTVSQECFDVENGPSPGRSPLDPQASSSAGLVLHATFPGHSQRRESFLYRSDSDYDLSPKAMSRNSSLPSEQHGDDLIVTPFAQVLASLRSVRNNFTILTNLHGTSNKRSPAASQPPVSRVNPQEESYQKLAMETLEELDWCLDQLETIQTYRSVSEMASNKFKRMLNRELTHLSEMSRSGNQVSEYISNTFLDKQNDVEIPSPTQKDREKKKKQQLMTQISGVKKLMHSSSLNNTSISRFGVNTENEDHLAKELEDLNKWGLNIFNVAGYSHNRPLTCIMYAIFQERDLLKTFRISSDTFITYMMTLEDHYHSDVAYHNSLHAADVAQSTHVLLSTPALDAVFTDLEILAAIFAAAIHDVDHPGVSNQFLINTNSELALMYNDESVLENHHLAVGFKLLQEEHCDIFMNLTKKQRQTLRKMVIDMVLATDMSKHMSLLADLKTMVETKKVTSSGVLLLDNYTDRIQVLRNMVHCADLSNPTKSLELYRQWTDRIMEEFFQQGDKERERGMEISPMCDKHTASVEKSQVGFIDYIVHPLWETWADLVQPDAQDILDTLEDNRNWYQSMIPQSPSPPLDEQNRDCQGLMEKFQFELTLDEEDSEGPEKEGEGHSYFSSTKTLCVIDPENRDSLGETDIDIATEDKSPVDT
# Method in brief: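 Live HEK293 cells with a modified cyclic nucleotide-gated (CNG) channel report intracellular cAMP via membrane-potential dye fluorescence (ex 535/em 590 nm). Endogenous PDE-IV was targeted. Compounds were tested at up to 22.9 uM final; RO 20-1724 100 uM served as control.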
# [9] = molecular target: Guanine nucleotide-binding protein G(i) subunit alpha-1 (Homo sapiens) (UniProt P63096); assay: qHTS Assay for Inhibitors of RGS12 GoLoco Motif Activity (Green Fluorophore) (AID 879; active = well fitted curve in the direction sought with a large enough effect; an effect the other way counts as inactive or inconclusive;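 also: 0% = labeled peptide with Gαi1 and full inhibition = labeled peptide alone without protein; negative values mean loss of peptide binding seen as reduced polarization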); settings: Galphai1/FITC-RGS12 GoLoco peptide, fluorescence polarization; series mostly up to 57.1 µM
# Sequence of Guanine nucleotide-binding protein G(i) subunit alpha-1 (Homo sapiens) (P63096 whole entry, looked up): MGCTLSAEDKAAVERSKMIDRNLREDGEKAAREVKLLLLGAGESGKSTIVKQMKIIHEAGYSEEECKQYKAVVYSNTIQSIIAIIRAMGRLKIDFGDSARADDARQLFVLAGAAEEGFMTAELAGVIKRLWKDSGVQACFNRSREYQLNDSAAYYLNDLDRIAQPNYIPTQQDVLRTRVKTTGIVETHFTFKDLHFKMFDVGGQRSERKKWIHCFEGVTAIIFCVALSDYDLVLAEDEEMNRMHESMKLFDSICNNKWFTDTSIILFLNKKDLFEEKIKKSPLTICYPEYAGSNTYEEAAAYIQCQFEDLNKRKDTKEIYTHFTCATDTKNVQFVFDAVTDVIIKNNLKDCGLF
# Method in brief: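 Fluorescence polarization assay: 50 nM Gαi1 with 10 nM FITC-labeled RGS12 GoLoco peptide in 10 mM Tris pH 7.5, 150 mM NaCl, 0.1 mM GDP, 0.05% NP40, 10 min at room temperature with compound.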
# [10] = molecular target: Pyruvate kinase (Leishmania mexicana) (UniProt Q27686); assay: qHTS Validation Assay for Inhibitors of Leishmania Mexicana Pyruvate Kinase (AID 945; active = well fitted curve in the direction sought with a large enough effect; an effect the other way counts as inactive or inconclusive;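 also: 0% = DMSO only neutral control wells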); settings: purified L. mexicana pyruvate kinase, enzyme activity, E451W mutant enzyme; series mostly up to 57.5 µM
# Sequence of Pyruvate kinase (Leishmania mexicana) (Q27686 2-499 E452W): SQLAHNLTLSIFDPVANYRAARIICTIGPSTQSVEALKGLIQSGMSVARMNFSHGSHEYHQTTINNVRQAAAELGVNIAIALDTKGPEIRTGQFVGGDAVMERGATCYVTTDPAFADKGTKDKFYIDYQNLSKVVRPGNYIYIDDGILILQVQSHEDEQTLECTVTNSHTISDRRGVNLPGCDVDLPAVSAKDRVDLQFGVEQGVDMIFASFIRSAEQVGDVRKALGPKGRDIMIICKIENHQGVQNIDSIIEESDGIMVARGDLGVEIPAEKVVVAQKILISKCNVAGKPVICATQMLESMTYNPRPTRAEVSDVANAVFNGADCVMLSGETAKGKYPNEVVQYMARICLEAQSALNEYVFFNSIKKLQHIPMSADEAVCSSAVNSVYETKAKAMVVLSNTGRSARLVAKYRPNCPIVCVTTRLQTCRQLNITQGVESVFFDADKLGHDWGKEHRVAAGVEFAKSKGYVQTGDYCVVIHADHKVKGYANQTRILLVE
# Method in brief: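 The enzyme is a highly purified E451W mutant of LmPYK used at 0.2 nM. It converts 0.5 mM PEP and 0.1 mM ADP over 1 h at room temperature; product ATP is quantified by luciferase luminescence relative to DMSO controls.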
# [11] = molecular target: Pyruvate kinase PKM (Homo sapiens) (UniProt P14618); assay: qHTS Assay for Activators of Human Muscle Pyruvate Kinase (AID 954; active = well fitted curve in the direction sought with a large enough effect, not every such curve was filed as active;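 also: 0% = uninhibited enzyme and -100% = no enzyme or full thiadiazolimine inhibition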); settings: purified human muscle pyruvate kinase, luciferase-coupled luminescence, 1 h; series mostly up to 57.5 µM
# Sequence of Pyruvate kinase PKM (Homo sapiens) (P14618 whole entry, looked up): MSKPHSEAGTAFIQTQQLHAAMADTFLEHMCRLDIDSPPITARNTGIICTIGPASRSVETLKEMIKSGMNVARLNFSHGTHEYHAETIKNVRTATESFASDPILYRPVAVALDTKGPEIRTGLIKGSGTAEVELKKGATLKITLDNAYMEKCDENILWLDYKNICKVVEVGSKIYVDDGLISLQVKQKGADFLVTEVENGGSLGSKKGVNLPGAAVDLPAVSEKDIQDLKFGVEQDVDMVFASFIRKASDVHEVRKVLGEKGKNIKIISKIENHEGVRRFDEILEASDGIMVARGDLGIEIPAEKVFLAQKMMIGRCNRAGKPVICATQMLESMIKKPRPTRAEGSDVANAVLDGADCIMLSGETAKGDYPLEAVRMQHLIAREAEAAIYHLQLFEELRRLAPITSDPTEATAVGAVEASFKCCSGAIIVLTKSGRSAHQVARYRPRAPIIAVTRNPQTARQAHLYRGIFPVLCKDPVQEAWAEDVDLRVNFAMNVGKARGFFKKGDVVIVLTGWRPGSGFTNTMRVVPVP
# Method in brief: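 Enzyme was run at intermediate activity so both inhibitors and activators could be detected. ATP formed from ADP and PEP by 0.1 nM human PKM2 during a 1 h room-temperature incubation was quantified by coupled luciferase luminescence.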
# [12] = qHTS Assay for Lipid Storage Modulators (AID 1519; calls by dose curve); settings: Drosophila S3 cells, BODIPY lipid droplet/cell ratio, laser cytometry, cells loaded with oleic acid; for activity change, negative = inhibition: at 25.7 µM (top of the series)
# Method in brief: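 Cells seeded at 5,000 per well were treated with compounds over a concentration series and loaded with oleic acid (400 uM, as added). Lipid droplet fluorescence (488 nm excitation, 500-530 nm channel) was read by laser-scanning cytometry and normalized to 20 uM Triacsin C.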
# [13] = molecular target: ATP-dependent 6-phosphofructokinase (Trypanosoma brucei brucei) (UniProt O15648); assay: qHTS Assay to Find Inhibitors of T. brucei phosphofructokinase: hit validation (AID 492961; active = well fitted curve in the direction sought with a large enough effect; an effect the other way counts as inactive or inconclusive); settings: T. brucei PFK, ADP-Glo luminescence; series mostly up to 24.3 µM
# Sequence of ATP-dependent 6-phosphofructokinase (Trypanosoma brucei brucei) (O15648 whole entry, looked up): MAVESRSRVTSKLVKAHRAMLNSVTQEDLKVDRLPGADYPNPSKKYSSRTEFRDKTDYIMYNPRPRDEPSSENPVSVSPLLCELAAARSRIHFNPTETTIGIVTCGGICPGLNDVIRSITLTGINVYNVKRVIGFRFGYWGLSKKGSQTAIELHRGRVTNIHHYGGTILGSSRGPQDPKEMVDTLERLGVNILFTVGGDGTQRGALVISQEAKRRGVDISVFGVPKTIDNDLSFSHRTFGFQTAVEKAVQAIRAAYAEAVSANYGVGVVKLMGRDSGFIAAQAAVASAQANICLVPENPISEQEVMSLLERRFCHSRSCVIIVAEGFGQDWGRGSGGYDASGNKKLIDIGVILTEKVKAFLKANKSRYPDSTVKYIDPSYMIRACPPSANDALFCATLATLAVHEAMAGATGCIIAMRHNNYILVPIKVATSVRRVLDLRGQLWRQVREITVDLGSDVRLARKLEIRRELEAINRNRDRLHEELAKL
# Method in brief: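 Measures ADP output of PFK (1.25 nM) at 0.1 mM ATP, 0.5 mM F6P, pH 8.0 TEA buffer with 5 mM MgCl2. No-enzyme wells define full inhibition; uninhibited enzyme wells define zero.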
# [14] = molecular target: Ubiquitin carboxyl-terminal hydrolase 1 (Homo sapiens) (UniProt O94782); assay: Inhibitors of USP1/UAF1: Pilot qHTS (AID 504865; active = well fitted curve in the direction sought with a large enough effect; an effect the other way counts as inactive or inconclusive;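 also: rhodamine fluorescence freed from ubiquitin-rhodamine substrate followed over time; top concentration of the series differs between compounds; % is scaled to controls: 0 for no effect and ±100 for the full control effect; nearly all actives have a fitted effect of over 35% in size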); settings: purified USP1/UAF1, Ub-rhodamine cleavage fluorescence; series mostly up to 54.9 µM
# Sequence of Ubiquitin carboxyl-terminal hydrolase 1 (Homo sapiens) (O94782 whole entry, looked up): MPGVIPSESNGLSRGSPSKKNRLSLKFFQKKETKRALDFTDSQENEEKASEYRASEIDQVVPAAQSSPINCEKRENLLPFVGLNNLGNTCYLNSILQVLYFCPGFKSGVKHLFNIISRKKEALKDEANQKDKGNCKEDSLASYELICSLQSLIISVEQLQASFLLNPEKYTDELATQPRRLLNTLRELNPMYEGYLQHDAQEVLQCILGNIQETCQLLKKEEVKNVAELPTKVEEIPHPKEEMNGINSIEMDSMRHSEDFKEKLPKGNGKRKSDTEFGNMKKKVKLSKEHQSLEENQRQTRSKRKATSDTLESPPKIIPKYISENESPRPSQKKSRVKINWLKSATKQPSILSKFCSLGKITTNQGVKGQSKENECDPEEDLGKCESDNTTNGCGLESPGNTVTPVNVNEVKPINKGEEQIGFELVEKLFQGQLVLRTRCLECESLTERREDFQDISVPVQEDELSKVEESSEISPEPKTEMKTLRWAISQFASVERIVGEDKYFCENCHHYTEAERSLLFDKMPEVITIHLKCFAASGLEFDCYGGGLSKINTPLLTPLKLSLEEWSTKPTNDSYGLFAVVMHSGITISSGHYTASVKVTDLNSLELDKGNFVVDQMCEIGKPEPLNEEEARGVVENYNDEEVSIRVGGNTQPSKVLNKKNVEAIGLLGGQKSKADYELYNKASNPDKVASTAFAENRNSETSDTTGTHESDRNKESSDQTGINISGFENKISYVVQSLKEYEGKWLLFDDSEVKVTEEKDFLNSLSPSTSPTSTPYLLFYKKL
# Method in brief: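 USP1/UAF1 complex at 1 nM preincubated 15 min at room temperature with compound, then Ub-Rho substrate added at 150 nM final. Fluorescence (480/540 nm) read kinetically in 50 mM HEPES pH 7.8, 0.5 mM EDTA, 1 mM TCEP, 0.1 mg/ml BSA, 0.01% Tween-20.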
# [15] = molecular target: Luciferin 4-monooxygenase (Photinus pyralis) (UniProt P08659); assay: Biochemical firefly luciferase enzyme assay for NPC (AID 624030; active = well fitted curve in the direction sought with a large enough effect; an effect the other way counts as inactive or inconclusive;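 also: purified P. pyralis luciferase at 10 nM with luciferin and ATP substrate; 0% = DMSO and -100% = full luciferase inhibition by PTC124 control; nearly all actives have a fitted effect of over 70% in size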); settings: purified P. pyralis luciferase, luminescence, 5 min; series mostly up to 58.6 µM
# Method in brief: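 Direct inhibition of firefly luciferase enzyme (10 nM final, 50 mM Tris Acetate) assessed by luminescence within 5 minutes. Percent activity scaled between DMSO and PTC124 positive control, with concentration-effect curves classified by fit quality and response.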
# [16] = qHTS profiling for inhibitors of Plasmodium falciparum proliferation (AID 504749; active = well fitted curve in the direction sought with a large enough effect; an effect the other way counts as inactive or inconclusive;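 also: 0% = DMSO vehicle and full inhibition = artemisinin control; nearly all actives have a fitted effect of over 60% in size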); settings: P. falciparum in erythrocytes, SYBR Green DNA, 72 h, at 28.7 µM (top of the series)
# Method in brief: (§1)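 Three-day growth assay of blood-stage parasites in erythrocytes (0.3% parasitemia, 2.5% hematocrit) at 37 C, 5% CO2, quantified by SYBR Green DNA staining after overnight detergent lysis.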
# [17] = system: AS120; assay: as above; settings: P. falciparum in erythrocytes, SYBR Green DNA, 72 h; series mostly up to 28.7 µM
# Method in brief: as §1
# [18] = system: CP238; assay: as above; settings: P. falciparum in erythrocytes, SYBR Green DNA, 72 h; series mostly up to 12.8 µM
# Method in brief: as §1
# [19] = system: CP265; assay: as above; settings: P. falciparum in erythrocytes, SYBR Green DNA, 72 h; series mostly up to 12.8 µM
# Method in brief: as §1
# [20] = system: FAB9; assay: as above; settings: P. falciparum in erythrocytes, SYBR Green DNA, 72 h; series mostly up to 12.8 µM
# Method in brief: as §1
# [21] = measured here: cell count channel max response
# [22] = measured here: lipid channel max response
compound,measurement,setting,value
CC[C@]1(C)CC(=O)NC1=O,"activity change, negative = inhibition",[1]; at 17.2 µM (top of the series),1.25% (inactive)
same,"activity change, negative = inhibition",[1]; at 38 µM (top of the series),0.0779% (inactive)
same,Potency,[2],inactive
same,"activity change, negative = inhibition",[3]; at 17.2 µM (top of the series),5.72% (inactive)
same,"activity change, negative = inhibition",[3]; at 38 µM (top of the series),0.552% (inactive)
same,"activity, negative = inhibition",[4]; at 17.2 µM (top of the series),2.02% (inactive)
same,"activity, negative = inhibition",[4]; at 38 µM (top of the series),10.7% (inactive)
same,Potency,[5],> 46 µM (inactive) and > 20.6 µM (inactive)
same,Potency,[6],> 46 µM (inactive) and > 20.6 µM (inactive)
same,Potency,[7],inactive
same,Potency,[8],inactive
same,Potency,[9],inactive
same,outcome,[10],inactive
same,outcome,[11],inactive
same,"activity change, negative = inhibition",[12],0.986% (inactive)
same,max response,[12]; [21],2.27%
same,max response,[12]; [22],7.01%
same,outcome,[13],inactive
same,Potency,[14],inactive
same,outcome,[15],inactive
same,"activity, negative = inhibition",[16]; parasite line A,10.6% (inactive)
same,"activity, negative = inhibition",[16]; parasite line B,5.48% (inactive)
same,Potency,[17],inactive
same,Potency,[18],inactive
same,Potency,[19],inactive
same,Potency,[20],inactive
C[C@@]12CC[C@@H]3c4ccc(O)cc4CC[C@H]3[C@H]1CC[C@H]2O,"activity change, negative = inhibition",[1]; at 17.2 µM (top of the series),-5.6% (inactive)
same,"activity change, negative = inhibition",[1]; at 38 µM (top of the series),-13.9% (inactive)
same,Potency,[2],10 µM (active) and 5.01 µM (active)
same,"activity change, negative = inhibition",[3]; at 17.2 µM (top of the series),-19.1% (inactive)
same,"activity change, negative = inhibition",[3]; at 38 µM (top of the series),-4.36% (inactive)
same,"activity, negative = inhibition",[4]; at 17.2 µM (top of the series),-28.8% (inactive)
same,"activity, negative = inhibition",[4]; at 38 µM (top of the series),-19.1% (inactive)
same,Potency,[5],> 46 µM (inactive) and > 20.6 µM (inactive)
same,Potency,[6],> 46 µM (inactive) and > 20.6 µM (inactive)
same,Potency,[7],inactive
same,Potency,[8],inactive
same,"activity change, negative = inhibition",[12],-0.875% (inactive)
same,max response,[12]; [21],-11.7%
same,max response,[12]; [22],-11.1%
same,Potency,[14],inactive
c1ccc([C@@H]2CN3CCSC3=N2)cc1,"activity change, negative = inhibition",[1]; at 17.2 µM (top of the series),0.374% (inactive)
same,"activity change, negative = inhibition",[1]; at 38 µM (top of the series),8.49% (inactive) and 7.24% (inactive)
same,Potency,[2],31.6 µM (active) and inactive and 10 µM (active)
same,"activity change, negative = inhibition",[3]; at 17.2 µM (top of the series),-19.6% (inactive)
same,"activity change, negative = inhibition",[3]; at 38 µM (top of the series),-1.25% (inactive) and -14% (inactive)
same,"activity, negative = inhibition",[4]; at 17.2 µM (top of the series),-3.45% (inactive)
same,"activity, negative = inhibition",[4]; at 38 µM (top of the series),11.8% (inactive)
same,Potency,[5],> 46 µM (inactive) and > 20.6 µM (inactive)
same,Potency,[6],> 46 µM (inactive) and > 20.6 µM (inactive)
same,Potency,[7],inactive
same,Potency,[8],inactive
same,Potency,[9],inactive
same,outcome,[10],inactive
same,outcome,[11],inactive
same,"activity change, negative = inhibition",[12],-1.37% (inactive)
same,max response,[12]; [21],3.69%
same,max response,[12]; [22],-1.44%
same,Potency,[14],inactive

# From PubChem BioAssay (NCATS)
